Assay outcomes (PubChem BioAssay)
Vaccinia pol inh – vaccinia E9 polymerase processive synthesis inhibition | in vitro processive DNA synthesis, absorbance read-out; stronger effect = lower value | hit rate 0.94% among 46,000 | normalized absorbance, % (no concentration beside the values); in the data active = normalized absorbance mostly below about 85%, no sharp cut-off; inactive = mostly above about 86%
The depositor's hits bear a star. Only a selection was taken, and hits are over-represented in it overall.

SMILES	Vaccinia pol inh
CC(=O)n1c2ccccc2c2c(-c3ccccc3)c(N3CCOCC3)sc21	98.1
Oc1ccc(C2(c3ccc(O)cc3)CCCC2)cc1	52.9*
Cc1ccc2nc(Nc3ccc(Cl)cc3)c(/C=N/O)c(=O)n2c1	100.1
O=C(/C=C/c1ccc(-c2cccs2)s1)N1CCSCC1	95.3
COc1ccccc1NC(=O)C1=C(C)NC(SCC(=O)c2ccccc2)=C(C#N)C1c1cccs1 (stereo unspecified)	90.1
CCN(CC)S(=O)(=O)c1ccc(C(=O)Nc2nccs2)cc1	85.6*
COc1cc(/C=c2\sc3nc4cc(C)c(C)cc4n3c2=O)c(Br)cc1OCC(=O)O	94.0
Cc1[nH]n(-c2ccccc2)c(=O)c1C=Nc1cccc(N)c1	99.8
Cc1ccc2oc(=O)c3cc(C(=O)NCCN4CCCCC4C)sc3c2c1 (stereo unspecified)	62.3*
COc1ccccc1C(=O)Nc1nnc(SCc2cccc(F)c2)s1	99.9
Cc1ccc2oc(=O)c3cc(C(=O)Nc4ccc5c(C)cc(=O)oc5c4)sc3c2c1	103.7
NC(=O)c1cc2ccccc2oc1=Nc1ccc(Cl)cc1Cl	97.6
Cc1c(CN(C)C)c2c(n1Cc1ccccc1)C(=O)c1ccc(Br)cc1-2	68.3*
Cc1nc2ccccc2n1CC(=O)O	102.0
CCN1CCCC1CNC(=O)c1noc2c1COc1ccc(C)cc1-2 (stereo unspecified)	63.3*
CC1CC(C)CN(C(=O)C2c3ccccc3C(=O)N(C)C2c2cn(C)c3ccccc23)C1 (stereo unspecified)	86.5
Cc1ccc2oc(-c3ccccc3)c(CN3CCOCC3)c(=O)c2c1	97.8
O=c1cc(-c2ccccc2)oc2ccc(Cl)cc12	102.5
COc1ccccc1-n1c(-c2ccncc2)n[nH]c1=S	100.6
COc1ccc2c(c1OC)CN1CCc3cc4c(cc3C1C2)OCO4 (stereo unspecified)	99.9
S=c1nc2[nH]c(=S)[nH]c(=S)c2c(-c2ccco2)[nH]1	60.2*
COC(=O)C(C(=O)OC)C(Nc1ccccc1)c1ccccc1 (stereo unspecified)	20.0*
OCCN(CCO)CC(O)Cn1c2ccccc2c2ccccc21 (stereo unspecified)	76.6*
O=C(COC(=O)C12CC3CC(CC(C3)C1)C2)Nc1ccc(Cl)cc1	106.6
Cc1nc(N)sc1-c1nnc(Nc2ccccc2)s1	100.7
SMILES	Vaccinia pol inh
c1ccc(-c2cn3c4ccccc4n(CCN4CCCCC4)c3n2)cc1	58.8*
Cc1cc2cc(CNC(=O)Cc3cccc4ccccc34)ccc2n1C	100.9
O=C(Nc1cc(F)ccc1F)c1cc(-c2ccc(F)cc2)nc2ccccc12	99.6
CCOC(=O)[C@H]1NC(=O)C[C@H]1c1ccccc1	95.7
Clc1ccccc1N1CCN(C2=Cc3ccccc3CC2)CC1	111.4
COc1ccc2[nH]c3nc(=S)[nH]nc3c2c1	100.8
NNc1nc2cc3c(cc2s1)OCCO3	51.5*
COc1ccc(CNc2ncn[nH]2)cc1OC	82.0*
NC(CSCc1ccccc1Cl)C(=O)O (stereo unspecified)	99.0
O=C1NC(=S)S/C1=C\c1ccccc1C(F)(F)F	73.2
CCCCN(C)C(=O)c1cc2c(Cl)nc3ccccc3c2s1	100.6
NNc1ccc(Cl)c(Cl)c1	85.1
CCOc1ccc(C(=O)NCCSc2c[nH]c3ccccc23)cc1	97.5
O=C(O)Cc1c(C(=O)O)[nH]c2ccccc12	90.1
COc1ccc(CC(C)CC(=O)Nc2ccc(I)cc2)cc1 (stereo unspecified)	100.1
Cc1ccccc1N1CCNCC1	96.8
CCCN1CC=C2C(C#N)(C#N)C(N)=C(C)[C@H](c3ccc(C(=O)OC)cc3)[C@@]2(C)C1	93.8
Cc1nc(SCCC(=O)O)c2oc3ccccc3c2n1	98.9
COc1cc(OC)nc(NCC(NC(=O)c2ccccc2)C(N)=O)n1 (stereo unspecified)	105.0
CCSc1cc(C(F)(F)F)nc2cc(C(C)(C)C)nn12	105.7
Cc1cc(N(C)Cc2ccccc2)ncn1	102.6
COc1cc2c(cc1OC)CN(C(=O)c1ccco1)CC2	102.0
Cc1ccc(C)c(CSc2nncn3c2cc2occc23)c1	91.1
CSC(=S)OC12CC3CC(CC(C)(C3)C1)C2	96.6
CCOC(=O)N1CCC(N2C(=O)c3ccc(C(=O)O)cc3C2=O)CC1	102.1
SMILES	Vaccinia pol inh
Cc1ccc(Nc2cc(C(=O)NCCC(C)C)c3ccccc3n2)cc1C	71.1*
COC(=O)c1noc(C)c1C(=O)/C=C/N(C)C	40.4*
COC(=O)c1c2c(n3cc4ccccc4cc13)C(=O)c1ccccc1C2=O	99.2
CCNC(=S)N1CCOCC1	96.0
Cc1ccc(CN2C(=O)CSc3ccc(NC(=O)Nc4cccc5ccccc45)cc32)cc1	103.4
Cc1cc(C(=O)NC(C)C)n(-c2ccccc2)n1	89.8
CC(=O)Nc1ccc(N=Cc2ccc(OC(=O)c3ccccc3Br)cc2O)cc1	81.5*
CC(C)c1ccc([C@@H]2Nc3ccc(C(=O)O)cc3[C@@H]3C=CC[C@@H]32)cc1	23.2*
COC(=O)c1ccc(NC(=S)N(C(C)C)C(C)C)cc1	94.9
O=C(N1CCN(c2ccccc2)CC1)C(F)(F)F	104.5
O=C(CN1CCOc2ccccc21)NC1CCCCCC1	97.9
O=C(COC(=O)Cc1c[nH]c2ccccc12)Nc1ccc(Cl)cc1F	102.7
O=C(NCCCN1CCCCC1)c1cc(Sc2ccc(F)cc2)nc2ccccc12	101.1
CC(C)OC(=O)c1ccc2[nH]c3c(c2c1)CCCC3	103.3
NS(=O)(=O)c1ccc2nc(NC(=O)C3CCCCC3)sc2c1	99.0
N=C(N)SCc1ccccc1	95.9
COC(=O)C1=CN2C(C=C1)C(C(=O)OC)(C(=O)OC)[C@@H](c1cccnc1)[C@@H]2C#N (stereo partly specified)	101.0
O=C(CCOc1ccccc1)NCc1ccco1	99.6
COC(=O)c1ccc(NN)cc1	81.0*
O=C(CSc1c[nH]c2ccccc12)N1CCc2ccccc21	99.8
Cc1nc(SCCOc2ccccc2)sc1C(=O)Nc1ccccc1	100.1
Cc1ccc(Nc2ccc3noc4c3c2C(=O)c2ccccc2-4)cc1	100.5
CCSC1=C(C#N)C(=O)NC(C(C)C)S1 (stereo unspecified)	94.5
COC(=O)c1ccc(C(=O)OC)c(NC(=O)Cn2nc(C(F)(F)F)cc2C)c1	100.9
O=C(O)c1oc2ccccc2c1CSc1ccccn1	90.4
SMILES	Vaccinia pol inh
CN(C)/C=C/C(=N)SCc1c(F)cccc1Cl	75.0*
CC(c1ccccc1)N1C(=O)NC(=O)/C(=C/c2coc3ccccc3c2=O)C1=O (stereo unspecified)	91.4
CC(=Nc1c2c(nc3ccccc13)N(C)CC2)N(C)C	99.8
COC(=O)c1cc2c(Cl)nc3ccc(C)cc3c2s1	91.3
Nc1ccc(C(=O)Nc2ccc(O)c(-c3nc4ccccc4o3)c2)cc1	99.4
O=C(CSc1ccc2nnc(-c3ccccc3)n2n1)N1CCCC1	101.2
Nc1scc[n+]1CC(=O)c1ccc(Cl)c(Cl)c1	97.7
CNC(=O)/C(=C\c1ccccc1)NC(=O)c1ccc(Cl)cc1Cl	101.0
CCc1ccc(S(=O)(=O)c2cn(C)c3ccccc3c2=O)cc1	100.6
Cc1cc(N)n(CCC#N)n1	103.5
N=c1c(Cl)cc(C(F)(F)F)cn1O	99.3
COC(=O)c1cn(Cc2ccc(Cl)cc2)cc(F)c1=O	95.0
CCOC(=O)Nc1ccc(Br)cc1C(NCC(=O)OC)c1ccccc1 (stereo unspecified)	98.2
COC(=O)c1cc2ccc3c(c2oc1=O)CN(Cc1ccccc1)CO3	105.0
CC1CC(C)CN(CCCNC(=O)c2cc3c(=O)[nH]c4ccccc4c3s2)C1 (stereo unspecified)	57.8*
NC(=O)C1CCN(C(=O)c2sc3ccccc3c2Cl)CC1	83.6
CCC(=O)Nc1nc2c(C)c(C)ccc2s1	100.4
Oc1c(Cl)cc(Cl)cc1C=Nc1ccc2n[nH]nc2c1	102.5
CC(=O)Nc1ccc(N=Cc2ccc(OC(=O)c3cccnc3)cc2)cc1	100.0
